Test [1] can be described thus: qHTS RealTime-Glo MT Cell Viability Assay in HepG2 cells - 24 hour (AID 1224867). Note: nearly all actives have a fitted effect of over 50% in size. The method, boiled down: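 HepG2 cells were seeded at 600 cells/well together with NanoLuc luciferase and a cell-permeant prosubstrate, preincubated 5 h at 37 C/5% CO2, then pin-dosed with compounds in DMSO. Nonlytic luminescence from viable cells was read at each time point.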
On the technique in general: Quantitative high-throughput screening tests each substance at several concentrations.

Test [2] can be described thus: qHTS RealTime-Glo MT Cell Viability Assay in HEK293 cells - 32 hour (AID 1224868). Note: top concentration of the series differs between compounds; nearly all actives have a fitted effect of over 50% in size. The method, boiled down: (§1)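 HEK293 cells were seeded at 600 cells/well together with NanoLuc luciferase and cell-permeant prosubstrate, preincubated 5 h at 37 C/5% CO2, then given compound in DMSO by pintool. Luminescence from viable-cell prosubstrate reduction was read repeatedly over 40 h.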

Test [3] is described as follows: A CellTox Green Cytotoxicity Assay to monitor cytotoxicity in HEK293 cells - 0 hour (AID 1224869). Note: nearly all actives have a fitted effect of over 50% in size. Note: potency is the fitted concentration of half-maximal effect. The method, boiled down:
(§2)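 HEK293 cells, 600/well, were preincubated 5 hours and then exposed to compounds at 37 C for up to 40 hours. A cell-impermeant cyanine dye staining dead-cell DNA was read by fluorescence at 0, 8, 16, 24, 32 and 40 h time points.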

Test [4] in a line: qHTS RealTime-Glo MT Cell Viability Assay in HepG2 cells - 40 hour (AID 1224870). Note: nearly all actives have a fitted effect of over 50% in size. The method, boiled down: (§3)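 HepG2 cells mixed with RealTime-Glo MT reagents (NanoLuc plus cell-permeant prosubstrate) were seeded at 600 cells/well, incubated 5 h at 37 C/5% CO2, then pinned with compounds in DMSO; nonlytic luminescence tracked viability during 40 h treatment.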
Test [5] is described as follows: A CellTox Green Cytotoxicity Assay to monitor cytotoxicity in HEK293 cells - 40 hour (AID 1224871). Note: nearly all actives have a fitted effect of over 45% in size. Note: potency is the fitted concentration of half-maximal effect. The method, boiled down: as §2
Test [6] is described as follows: qHTS RealTime-Glo MT Cell Viability Assay in HEK293 cells - 16 hour (AID 1224872). The method, boiled down: as §1
Test [7] in a line: qHTS RealTime-Glo MT Cell Viability Assay in HepG2 cells - 8 hour (AID 1224873). Note: nearly all actives have a fitted effect of over 55% in size. The method, boiled down: as §3
A short description of test [8]: qHTS RealTime-Glo MT Cell Viability Assay in HEK293 cells - 40 hour (AID 1224874). Note: nearly all actives have a fitted effect of over 50% in size. Particulars: RealTime-Glo luminescence; max response: stronger effect = lower value. The method, boiled down:
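600 cells/well were plated with the nonlytic NanoLuc/prosubstrate reagent, pre-incubated 5 h, then given 23 nL of compound in DMSO. Incubation at 37 C for 40 h, with luminescence from viable-cell-reduced substrate read repeatedly from 0 h.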

Test [9] is described as follows: A CellTox Green Cytotoxicity Assay to monitor cytotoxicity in HEK293 cells - 24 hour (AID 1224875). For activity change: series mostly up to about 77 µM. Note: nearly all actives have a fitted effect of over 45% in size. Note: potency is the fitted concentration of half-maximal effect. The method, boiled down:
as §2

Unmarked numbers belong to inactive results. Inconclusive results are not listed. Activity calls are given as the source filed them. Calls come from the whole dose curve; as a rule, active = well fitted curve in the direction sought with a large enough effect in the repeat runs; inconclusive = weak or mixed curves; inactive = no such curve, though single readings can be large; an effect the other way counts as inactive or inconclusive.
% is set by controls: 0 for no effect and ±100 for the full control effect.

Take `CC(C)CCCC(C)CC=O` (stereo not given): the call in test [1], in [4] and in [7] was inactive. The Potency result in test [2], in test [3], in test [5], in test [6] and in test [9] was “inactive” throughout. For the same compound, in test [8], the max response was 0.176%.
In the case of `COc1ccc(/C=N/NC(=O)c2ccncc2)cc1OC`, the call in test [1] and in [4] was inactive. Further, the Potency entry in test [2], in test [3], in test [5], in test [6] and in test [9] was “inactive” throughout. Also, the max response in [8] was -6.3%.
As to `Cc1ccc2c(c1)c1c3n2CCNC3CCC1` (stereo not given), the outcome in test [1], in test [4] and in test [7] was inactive. In addition, the Potency result in test [2], in test [3], in test [5], in test [6] and in [9] was “inactive” each time.
Turning to `COC(=O)CCC(=O)O`, the call in [1], in test [4] and in test [7] was inactive. Further, the Potency entry in test [2], in [3], in test [5], in test [6] and in [9] was “inactive” in each case. The max response in test [8] was 8.17%.
As for `CNC(=O)C(c1ccccc1)c1ccccc1`, the outcome in [1] and in test [4] was inactive. Moreover, the Potency entry in test [2], in test [3], in test [5], in test [6] and in test [9] was “inactive” throughout. The max response in test [8] was 0.511%.
In the case of `C=C(C)C(=O)OC1CC(C)CC(C)(C)C1` (stereo not given), the call in [1] and in [4] was inactive. Further, the Potency result in [2], in test [3], in test [5], in test [6] and in test [9] was “inactive” in each case. In test [8], the max response is 3.29%.
Turning to `O=C(Nc1cccc(C2=NCCN2)c1)Nc1cccc(C2=NCCN2)c1`, the activity change, negative = cytotoxicity is 1.81% [at 15.8 µM] in test [1] and -0.101% [at 15.8 µM] in test [6]. Further, the activity change, negative = cytotoxic was -5.26% [at 15.8 µM] in [2] and 2.87% [at 15.8 µM] in test [4]. The cytotoxicity in test [3] is -3.81% [at 15.8 µM]. For the same compound, the cytotoxicity increase in test [5] was -2.61% [at 15.8 µM]. The viability change, negative = cytotoxic in test [7] is 1.42% [at 15.8 µM]. Further, the activity change in test [9] is -4.45% [at 15.8 µM, stronger effect = higher value].
Take `NCCc1ccn[nH]1`: the result in test [1] and in [4] was inactive. Besides, the Potency entry in test [2], in test [3], in test [5], in test [6] and in [9] was “inactive” throughout. Besides, the max response in [8] is 6.3%.
On to `C=COCCOCCOC=C`, for which the outcome in [1] and in [4] was inactive. The Potency result in test [2], in [3], in [5], in [6] and in [9] was “inactive” in each case. The max response in test [8] was -1.05%.
Take `O=C(/C=C/c1ccccc1)NCCO`: the compound was called inactive in [1], in test [4] and in test [7]. For the same compound, the Potency entry in test [2] and in [6] was “inactive” each time. The Potency was 9.52 µM (active) in test [3], 7.56 µM (active) in test [5] and 6.01 µM (active) in test [9]. In addition, in test [8], the max response was -3.72%.
As to `CCC(CO)CO`, the compound was called inactive in test [1], in test [4] and in test [7]. Also, the Potency entry in test [2], in test [3], in test [5], in [6] and in test [9] was “inactive” in each case.
Regarding `CC(C)CCCCCCOC(=O)C1CCCCC1C(=O)OCCCCCCC(C)C` (stereo not given), the compound was called inactive in [1] and in test [4]. Moreover, the Potency result in test [2], in test [3], in test [5], in test [6] and in test [9] was “inactive” throughout. In test [8], the max response was 14.8%.
On to `CC(=O)OCC(=O)[C@@]1(O)[C@H](OC(C)=O)C[C@H]2[C@@H]3CCC4=CC(=O)C=C[C@]4(C)[C@@]3(F)[C@@H](O)C[C@@]21C`, for which the compound was classed as inactive in test [1], in test [4] and in [7]. For the same compound, the Potency result in test [2], in test [3], in [5], in test [6] and in test [9] was “inactive” each time. Further, the max response in test [8] was 3.94%.
`Nc1ccc(S(=O)(=O)Nc2ccccn2)cc1`: the compound was called inactive in [1] and in test [4]. The Potency entry in [2], in [3], in test [5], in test [6] and in test [9] was “inactive” throughout. Also, the max response in test [8] was -4.15%.
Take `Nc1ccnc(=O)[nH]1`: the compound was called inactive in test [1] and in test [4]. Besides, the Potency result in test [2], in test [3], in [5], in test [6] and in test [9] was “inactive” in each case. In addition, the max response in test [8] is 4.83%.
Consider `CCCCCCCCCCCCC`, for which the compound was classed as inactive in test [1] and in [4]. In addition, the Potency result in test [2], in test [3], in [5], in test [6] and in test [9] was “inactive” throughout. The max response in test [8] is 7.99%.
Regarding `CC(=O)N(CC(O)CO)c1c(I)c(C(=O)NCC(O)CO)c(I)c(C(=O)NCC(O)CO)c1I` (stereo not given), the result in [1], in test [4] and in test [7] was inactive. For the same compound, the Potency entry in test [2], in test [3], in [5], in test [6] and in [9] was “inactive” throughout. In addition, the max response in test [8] was 6.97%.
With `CCCCC(CC)C(=O)OC(C)C` (stereo not given), the compound was called inactive in [1], in [4] and in test [7]. Moreover, the Potency entry in [2], in test [3], in test [5], in test [6] and in test [9] was “inactive” in each case.
With `O=C(O)Cc1cccc(-c2cc(CCCCCCc3ccc(O[C@H]4O[C@H](CO)[C@@H](O)[C@H](O)[C@@H]4O)c(-c4cccc(CC(=O)O)c4)c3)ccc2O[C@H]2O[C@H](CO)[C@@H](O)[C@H](O)[C@@H]2O)c1`, the results for the activity change, negative = cytotoxicity in [1] and in test [6] were 2.07% [at 0.29 µM] and 3.33% [at 0.29 µM], respectively. Besides, the activity change, negative = cytotoxic in [2] is 4.81% [at 0.29 µM]; in test [4] it was -21.2% [at 0.29 µM]. The cytotoxicity in test [3] is 3% [at 0.29 µM]. The cytotoxicity increase in [5] is -17.8% [at 0.29 µM]. Besides, the max response in [8] was -2.4%. Further, the activity change in test [9] is -8.86% [at 0.29 µM, stronger effect = higher value].
With `O=C(O)c1c(Cl)ccc(Cl)c1Cl`, the compound was classed as inactive in test [1], in test [4] and in test [7]. The Potency entry in [2], in test [3], in test [5], in test [6] and in test [9] was “inactive” each time.
`OC(CCN1CCCCC1)(c1ccccc1)c1ccccc1`: the result in [1] and in test [4] was inactive. In addition, the Potency result in [2], in test [3], in test [5] and in test [6] was “inactive” in each case. Further, the max response in test [8] is -16.7%.
With `Cc1ccc(S(=O)(=O)NC(=O)NC2CCCCCCC2)cc1`, the compound was classed as inactive in test [1], in test [4] and in test [7]. Moreover, the Potency result in [2], in [3], in [5], in [6] and in test [9] was “inactive” in each case.
`C[Si]1(C)N[Si](C)(C)N[Si](C)(C)N1`: the compound was called inactive in test [1] and in [4]. Also, the Potency result in [2], in test [3], in [5], in [6] and in [9] was “inactive” throughout. Besides, in test [8], the max response was 16.3%.
As to `COC(OC)C(C)c1ccccc1` (stereo not given), the result in test [1], in test [4] and in test [7] was inactive. Moreover, the Potency entry in test [2], in [3], in [5], in [6] and in test [9] was “inactive” throughout.
`CCCCCCCCCCCCCC(=O)OC`: the compound was classed as inactive in [1], in [4] and in test [7]. Moreover, the Potency result in [2], in test [3], in test [5], in test [6] and in test [9] was “inactive” throughout.
As to `NS(=O)(=O)c1ccc(Cl)c(S(N)(=O)=O)c1`, the compound was classed as inactive in test [1] and in test [4]. Besides, the Potency entry in test [2], in [3], in test [5], in [6] and in test [9] was “inactive” throughout. Further, in [8], the max response is 13.4%.
`FC(F)(F)/C(=N\OCC1OCCO1)c1ccc(Cl)cc1`: the call in test [1], in test [4] and in test [7] was inactive. Further, the Potency entry in test [2], in [3], in [6] and in [9] was “inactive” each time. In [8], the max response was 3.42%.
Consider `CCCCCC1Nc2cc(C(F)(F)F)c(S(N)(=O)=O)cc2S(=O)(=O)N1` (stereo not given), for which the compound was classed as inactive in test [1], in test [4] and in [7]. The Potency entry in test [2], in test [3] and in test [6] was “inactive” throughout. Also, the max response in [8] is -1.2%.
For `N#CCCOCCOCCC#N`, the outcome in test [1], in [4] and in [7] was inactive. In addition, the Potency entry in [2], in [3], in [6] and in test [9] was “inactive” in each case. In addition, the max response in test [8] is 9.79%.

These data come from PubChem BioAssay (Tox21).
